# Screens: PubChem BioAssay, National Center for Advancing Translational Sciences (NCATS)
# IL-1B inflam inh = blocks inflammasome-driven IL-1 beta release | THP-1 LPS/ATP IL-1B secretion, AlphaLISA, 16 h; active compounds read low | activity change, % at 57.5 µM | 360,000 compounds, 4.7% hits; in the data active means activity change below about -50%; inconclusive means mostly about -30% to -49%
#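 THP-1 cells pretreated 1 hr with compounds (up to 57.5 uM final), then stimulated with LPS (250 ng/mL final) plus ATP (1.25 mM final); secreted IL-1B measured by AlphaLISA after 16 hr, decreased signal indicating inhibition.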
# TDP1 cell noCPT = qHTS for Inhibitors of human tyrosyl-DNA phosphodiesterase 1 (TDP1): qHTS in cells in absence of CPT. AID 686978, 2013. Potency, µM (series often up to 46.2 µM), without a hit: at the top dose activity change, negative = growth inhibition, actives largely listed as inhibitors. 420,000 compounds, 15% hits. DT40 Tdp1-/- hTDP1 cells, no CPT, ATP luminescence, 48 h; further: potency means the concentration at half of the fitted maximal effect; nearly all actives have a fitted effect of over 55% in size
#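 Chicken DT40 Tdp1-/- cells stably complemented with human TDP1 were seeded at 400 cells/well with DMSO in place of 20 nM camptothecin. After compound pinning, cells grew at least 48 hr at 37 °C; viability read by CellTiter-Glo luminescence.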
# HT1080-NT tox = kills 2HG-producing HT-1080-NT fibrosarcoma cells; Potency, µM (top dose mostly 46.1 µM), inactives show top-dose activity, negative = less viability, actives largely listed as cytotoxic; 360,000 compounds, 1.6% hits; HT-1080-NT fibrosarcoma viability, CellTiter-Glo ATP luminescence, 48 h;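 further: NT is the 2HG producing partner of a matched IDH1 knockdown line; potency means the concentration at half of the fitted maximal effect; 0% = DMSO-treated cells and -100% = media-only wells without cells; nearly all actives have a fitted effect of over 55% in size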
#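 A 48-hour cytotoxicity screen used HT-1080-NT cells plated 2 hours before compound delivery. ATP-based CellTiter-Glo luminescence measured viability, normalized to DMSO and no-cell controls.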
# TDP1 cell CPT = DT40-hTDP1 cell growth loss with CPT; chicken DT40 Tdp1-/-;hTDP1 cells + 20 nM CPT, ATP luminescence, 48 h; Potency, µM (highest dose often 46.2 µM), for inactives: at the top dose activity change, negative = growth inhibition, most hits filed as inhibitors; 420,000 compounds, 12% hits; further: potency means the concentration at half of the fitted maximal effect; nearly all actives have a fitted effect of over 55% in size
#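 Chicken DT40 Tdp1-/- cells stably complemented with human TDP1 were seeded at 400 cells/well in medium containing 20 nM camptothecin, exposed to pin-transferred compounds, and grown at 37 °C for at least 48 hr. Viability was read as ATP luminescence.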
# HT1080 IDH1KD tx = toxicity to HT-1080 IDH1 knockdown cells (counter line) | HT-1080 IDH1 knockdown viability, ATP luminescence, 48 h | Potency, µM (highest dose often 46.1 µM), for the others: at the highest dose activity, negative = toxicity, hits mostly cytotoxic | 360,000 compounds, 2% hits;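 further: potency means the concentration at half of the fitted maximal effect; 0% = DMSO wells and -100% = cell-free medium wells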
#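 HT-1080-IDH1KD cells (IDH1 knocked down), 750/well in RPMI with 5% FBS, treated with compound 48 h at 37 degrees C. Viability by CellTiter-Glo luminescence, normalised to DMSO and no-cell wells; concentration-response curves classed.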
# An asterisk follows results filed as active; ? = inconclusive; · = not tested or not shown. This is a sample that favours compounds with a hit; in the whole collection about 19% have one here. Unless noted, the call rests on the fitted dose curve; in most records, active means well fitted curve in the direction sought with a large enough effect; inconclusive means small, poorly fitted or top-dose-only effect, or another doubt; inactive means no such curve, though single readings can be large; an effect the other way counts as inactive or inconclusive. Unless noted, on the % scale 0 is the no-effect control and ±100 the full control effect.
SMILES,IL-1B inflam inh,TDP1 cell noCPT,HT1080-NT tox,TDP1 cell CPT,HT1080 IDH1KD tx
COc1ccc(-c2ccc3oc(-c4ccc(OC)cc4)c(-c4ccc(OC)cc4)c3c2)cc1,12,?,11%,?,23%
CCCCOc1ccc(CSCCN=C(N)N)cc1,-81*,4.6µM*,?,?,26µM*
COc1ccc(CCC(C)NCC2CCCCC2)cc1 (stereo unspecified),-18,18µM*,-23%,?,-7%
COc1ccccc1C/C(N)=N/OC(=O)c1cccc([N+](=O)[O-])c1,5,?,1%,?,0%
CC1CCN(Cc2c(C(=O)N/N=C/c3ccccc3O)nnn2-c2nonc2N)CC1,91,7.3µM*,?,8.2µM*,5.2µM*
CC(C)c1ccc(NC(=O)CSc2nc(=O)n(CCCN3CCOCC3)c3c2CCCC3)cc1,-10,?,0%,?,9%
CC(C)C[C@H]1CNC(=S)N1C[C@H]1CCCN1C[C@H](CC(C)C)N1C[C@H](Cc2ccc(O)cc2)N(CC2CCCCCC2)C1=S,-59*,8.2µM*,?,16µM*,?
CC1=C(C(=O)OCC2CCCO2)C(c2ccc(F)cc2)NC(=O)N1 (stereo unspecified),1,-8%,12%,-2%,1%
CN(C)CCN(Cc1cc2cc3c(cc2nc1Cl)OCO3)C(=O)c1ccco1,-12,?,6%,17%,7%
CC(C)C(C)NC(=O)COc1ccc(-c2ccccc2)cc1 (stereo unspecified),-8,21µM*,1%,18µM*,-1%
CC(C)OCCCNc1nc(Cl)nc2c1cnn2C,-9,?,2%,-13%,10%
CCN(CC)S(=O)(=O)c1ccc(-c2cn3ccccc3n2)cc1,-27,15µM*,-5%,?,-3%
CC1=C(C(=O)N2CCOCC2)CC(CC(=O)NC(c2ccccc2)c2ccccc2)C(=O)N1CCCN1CCCC1=O (stereo unspecified),35,-13%,-5%,-3%,-2%
NC(c1csc(NC(=O)Nc2ccccc2)n1)C1CCCCC1 (stereo unspecified),?,15µM*,?,?,?
COc1cccc(C2=NOC(C(=O)Nc3cc(C)on3)C2)c1OC (stereo unspecified),13,5%,0%,-6%,4%
Cc1ccc(OCC(=O)NNC(=O)CSC(=S)N2CCCC2)cc1,-4,7%,3%,11%,10%
COc1ccc(-c2csc(Nc3ccccc3)n2)cc1,-56*,?,?,?,?
COc1ccc(-c2cnnc(N/N=C/c3ccc(O)c(O)c3)n2)cc1,-5,9.2µM*,?,7.3µM*,?
COc1ccc(C2CC=C(C(C)=O)CN2S(=O)(=O)c2ccc(C)cc2)cc1 (stereo unspecified),12,23µM*,-3%,?,5%
CO/N=C(\C(=O)N[C@@H]1C(=O)N2C(C(=O)O)=C(CSc3nnnn3C)CS[C@H]12)c1csc(N)n1,·,-24%,·,-1%,·
COc1ccc(C(=O)N2CCCCC2c2cc(C(=O)Nc3ccc(OC)cc3C)no2)cc1 (stereo unspecified),-5,?,10%,?,0%
COc1ccc(CNC(=O)c2ccc3nc(C(C)C)oc3c2)cc1OC,·,?,·,23µM*,·
COC(=O)c1cc(CSc2nc3ccc(C)cc3[nH]2)oc1C,-5,18µM*,-13%,16µM*,-12%
COc1ccccc1NC(=O)N(CCN(C)C)Cc1cc2cc(C)ccc2[nH]c1=O,?,?,-3%,?,-3%
O=C(ONC1=NCCCCC1)c1c(F)cccc1F,-8,?,-21%,16µM*,-8%
